Values without a mark were called inactive. Results filed as inconclusive are left out. Activity calls are given as the source filed them. The call rests on the fitted dose curve; in most records, active means well fitted curve in the direction sought with a large enough effect; inconclusive means small, poorly fitted or top-dose-only effect, or another doubt; inactive means no such curve, though single readings can be large; an effect the other way counts as inactive or inconclusive. Where a SMILES comes first, the peptide text is derived from it. The star is where a group is joined. AFC = O=c1cc(C(F)(F)F)c2ccc(N*)cc2o1

Experiment [1] in a line: Primary fluorescence-based thiol-reactive (MSTI) qHTS assay for identification of artifact compounds. (AID 1845221). Further: nearly all actives have a fitted effect of over 65% in size. Further: potency means the concentration at half of the fitted maximal effect.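 On activity change, negative = thiol reactive: thiol-reactive compounds lower the probe fluorescence signal.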 The conditions noted are these: MSTI thiol-reactivity probe, 1 h; series mostly up to 53.8 µM. In short, it runs like this:
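Reactivity toward the thiol probe MSTI (4 uM) is scored by fluorescence at Ex/Em 525/598 nm after 1 h at room temperature. Acetyl-MSTI and MSTI define the activity scale.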

Experiment [2] relates to Nanoluciferase (engineered Oplophorus gracilirostris luciferase). Briefly: Primary Nanoluciferase (NLuc) qHTS assay for identification of artifact compounds. (AID 1845222). Further: potency means the concentration at half of the fitted maximal effect.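 On activity, negative = inhibition: NLuc secreted into diluted conditioned medium of S16 cells; 0% = DMSO and -100% = no enzyme.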 The conditions noted are these: NLuc-conditioned medium, Nano-Glo luminescence, 5 min; series mostly up to 54.1 µM. In short, it runs like this: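 Using secreted nanoluciferase in S16 culture medium (0.22 um filtered, 1:55 dilution), compounds were preincubated 15 min at RT. Signal was generated with Nano-Glo reagent (1:100) over 5 min.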
(In qHTS, concentration-response curves come from the screen itself.)

A short description of experiment [3]: Primary redox qHTS assay for identification of artifact compounds. (AID 1845223).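 Further: 0% = DMSO and 100% = reference compound.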 The conditions noted are these: Amplex Red/HRP redox cycling with DTT, fluorescence; series mostly up to 53.8 µM. The procedure, abridged:
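Amplex Red (25 uM) and HRP (250 mU/mL) in HBSS, with compounds for 15 min, then 250 uM DTT for 30 min, room temperature, dark. Fluorescence 525/598 nm read; normalized to DMSO and 10 uM DA3003; Hill fit.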

As to `CC(C)[C@H]1CCC(CO)=C[C@@H]1/C=C(\CO)C(=O)O`, the Potency entry in experiment [1], in experiment [2] and in experiment [3] was “inactive” in each case.

On to `O=C(NCc1ccc(OC(F)(F)F)cc1)C1c2ccccc2C(=O)N1C1CCOCC1` (configuration not stated), for which the Potency result in experiment [1], in experiment [2] and in experiment [3] was “inactive” in each case.

Regarding `C/C(=C\CCC(C)(O)c1ccc(C)cc1)C(=O)O` (configuration not stated), the Potency result in experiment [1], in experiment [2] and in experiment [3] was “inactive” throughout.

As to `CC1=C(CC(=O)O)c2cc(F)ccc2C1=Cc1ccc(S(C)(=O)=O)cc1`, the Potency result in experiment [1], in experiment [2] and in experiment [3] was “inactive” each time.

As for `CCOc1nc2cccc(C(=O)O)c2n1Cc1ccc(-c2ccccc2-c2noc(=O)[nH]2)cc1`, the Potency entry in experiment [1] and in experiment [3] was “inactive” each time. For the same compound, in experiment [2], the Potency was 21.3 µM (active).

With `CC1=CC(=O)C[C@H]2[C@@H]1CC[C@@H](C)[C@]21CO[C@H](c2ccoc2)C1=O`, the Potency entry in experiment [1], in experiment [2] and in experiment [3] was “inactive” throughout.

As for `CN1C(=O)c2ccccc2-n2c(nc3ccccc3c2=O)/C1=C/c1ccccc1`, the Potency result in experiment [1], in experiment [2] and in experiment [3] was “inactive” throughout.

On to `CN(C)c1cccc(-c2c3c(=O)n(-c4ccccc4Cl)[nH]c3cc(=O)n2C)c1`, for which, in experiment [1], the Potency is 1.89 µM (active). Also, the Potency entry in experiment [2] and in experiment [3] was “inactive” each time.

As to `CC(=O)O[C@@H]1C[C@@]23C[C@@]24CC[C@H](OC2OC[C@@H](O)[C@H](O)[C@H]2O)C(C)(C)[C@@H]4CC[C@H]3[C@]2(C)CC3OC4(C[C@@H](C)C3[C@@]12C)OCC1(C)OC14` (some centres not stated), the Potency result in experiment [1], in experiment [2] and in experiment [3] was “inactive” each time.

With `C=C1C[C@@]23CC[C@@H]4[C@](C)(C(=O)O)CCC[C@@]4(C)C2=CC[C@H]1C3`, the Potency result in experiment [1], in experiment [2] and in experiment [3] was “inactive” throughout.

For `CC(C)(O)/C=C1/C(=O)C(C)(C)C(=O)C(C)(C)C1(O)O[C@@H]1O[C@H](COC(=O)c2cc(O)c(O)c(O)c2)[C@@H](O)[C@H](O)[C@H]1O` (some centres not stated), in experiment [1], the Potency is 0.707 µM (active). Moreover, the Potency entry in experiment [2] and in experiment [3] was “inactive” in each case.

Take `NC(=O)[C@H]1CCCCc2c1[nH]c1ccc(Cl)cc21`: the Potency result in experiment [1], in experiment [2] and in experiment [3] was “inactive” throughout.

For the compound `CC(=O)[C@@H]1CC[C@]2(C(=O)O)CC[C@]3(C)C(CCC4[C@@]5(C)CC[C@H](O)C(C)(C)C5CC[C@]43C)C12` (some centres not stated), the Potency entry in experiment [1], in experiment [2] and in experiment [3] was “inactive” each time.

On to `C=C(C(=O)O)[C@@H]1CC=C2CCC[C@H](C)[C@@]2(C)C1`, for which the Potency result in experiment [1], in experiment [2] and in experiment [3] was “inactive” throughout.

As to `CC1(C)C(=O)N2c3ccccc3[C@]3(CC(n4cnc5ccccc5c4=O)C(=O)O3)[C@H]2N1O` (some centres not stated), the Potency entry in experiment [1], in experiment [2] and in experiment [3] was “inactive” each time.

Turning to `CC(=O)N[C@@H](CC(C)C)C(=O)N[C@@H](CCC(=O)O)C(=O)N[C@@H](CCC(=O)O)C(=O)N[C@@H](CC(=O)O)C(=O)Nc1ccc2c(C(F)(F)F)cc(=O)oc2c1` (Ac-LEED-{AFC}), the Potency result in experiment [1], in experiment [2] and in experiment [3] was “inactive” in each case.

Turning to `CCC(=O)N[C@@H]1Cc2ccccc2[C@H](c2ccccc2)C1`, the Potency entry in experiment [1], in experiment [2] and in experiment [3] was “inactive” in each case.

For the compound `C=C1[C@H]2[C@H](O[C@@H]3O[C@H](COC(=O)/C=C/c4cc(OC)c(O)c(OC)c4)[C@@H](O)[C@H](O)[C@H]3O)OC=C(C(=O)O)[C@H]2C[C@@H]1O`, the Potency in experiment [1] is 7.07 µM (active). Moreover, the Potency result in experiment [2] and in experiment [3] was “inactive” each time.

Take `C/C=C1/[C@H](O[C@@H]2O[C@H](CO)[C@@H](O)[C@H](O)[C@H]2O)OC=C(C(=O)OC)[C@H]1CC(=O)O[C@@H]1O[C@H](CO)[C@@H](O)[C@H](O)[C@H]1O`: the Potency entry in experiment [1], in experiment [2] and in experiment [3] was “inactive” throughout.

On to `C=CC1C(O[C@@H]2O[C@H](CO)[C@@H](O)[C@H](O)[C@H]2O)OC=C(C(=O)OC)C1CC(=O)O` (some centres not stated), for which the Potency result in experiment [1], in experiment [2] and in experiment [3] was “inactive” throughout.

Take `C[C@@H]1O[C@@H](O[C@@H]2[C@@H](O)[C@@H](O)[C@H](O[C@@H]3[C@@H](O)[C@@H](O[C@]4(CO)O[C@H](CO)[C@@H](O)[C@@H]4OC(=O)/C=C/c4ccc(O)cc4)O[C@H](CO)[C@H]3OC(=O)/C=C/c3ccc(O)cc3)O[C@H]2C)[C@H](O)[C@H](O)[C@H]1O`: the activity change, negative = thiol reactive in experiment [1] was 65.2% [at 11.5 µM]. The activity, negative = inhibition in experiment [2] is 1.58% [at 11.6 µM]. Moreover, the redox activity (% of DA3003) in experiment [3] is -13.4% [at 11.5 µM].

Consider `O=C(O[C@H]1[C@@H]2C=CO[C@@H](O[C@@H]3O[C@H](CO)[C@@H](O)[C@H](O)[C@H]3O)[C@@H]2[C@@]2(CO)O[C@@H]12)c1ccc(O)c(O)c1`, for which the Potency in experiment [1] was 3.27 µM (active). The Potency result in experiment [2] and in experiment [3] was “inactive” each time.

As for `Cc1cc(N2CCCCC2)nc2ccccc12`, the Potency result in experiment [1], in experiment [2] and in experiment [3] was “inactive” in each case.

Regarding `CC1OC(OC2C(O)C(C(=O)O)OC(OC3CCC4(C)C(CCC5(C)C4C=CC4=C6CC(C)(C)CC(O)C6(C)CCC45C)C3(C)C)C2OC2OCC(O)C(O)C2O)C(O)C(O)C1O` (configuration not stated), the activity change, negative = thiol reactive in experiment [1] is 161% [at 11.5 µM]. Further, the activity, negative = inhibition in experiment [2] is -10.9% [at 11.6 µM]. The redox activity (% of DA3003) in experiment [3] is 18.4% [at 11.5 µM].

The record behind these values is PubChem BioAssay (NCATS).
